Test results reported in PubChem BioAssay (NCATS).
Unmarked numbers belong to inactive results. Results filed as inconclusive are left out. Activity calls are given as the source filed them. Calls come from the whole dose curve; as a rule, active = well fitted curve in the direction sought with a large enough effect; inconclusive = small, poorly fitted or top-dose-only effect, or another doubt; inactive = no such curve, though single readings can be large; an effect the other way counts as inactive or inconclusive.

What was measured:
[1] = biological target: Cytochrome P450 3A4 (Homo sapiens) (UniProt P08684); assay: qHTS Assay for Inhibitors and Substrates of Cytochrome P450 3A4 (AID 884); note: potency is the fitted concentration of half-maximal effect; nearly all actives have a fitted effect of over 50% in size
Sequence of Cytochrome P450 3A4 (Homo sapiens) (P08684 whole entry, looked up): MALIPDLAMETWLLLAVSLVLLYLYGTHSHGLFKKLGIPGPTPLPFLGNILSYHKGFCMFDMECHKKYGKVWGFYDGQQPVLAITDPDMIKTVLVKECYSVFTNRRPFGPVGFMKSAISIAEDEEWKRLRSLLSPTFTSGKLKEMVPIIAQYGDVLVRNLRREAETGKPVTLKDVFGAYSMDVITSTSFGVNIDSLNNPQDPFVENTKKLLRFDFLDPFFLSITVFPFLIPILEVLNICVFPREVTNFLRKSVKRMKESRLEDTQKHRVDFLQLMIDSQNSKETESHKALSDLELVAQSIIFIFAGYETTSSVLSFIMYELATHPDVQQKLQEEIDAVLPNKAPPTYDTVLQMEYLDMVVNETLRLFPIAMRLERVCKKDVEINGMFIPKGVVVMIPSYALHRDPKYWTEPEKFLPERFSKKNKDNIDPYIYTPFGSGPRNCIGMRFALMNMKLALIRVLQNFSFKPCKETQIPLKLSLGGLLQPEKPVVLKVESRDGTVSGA
Outline: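 20 nM human CYP3A4 with 25 uM Luciferin-PPXE (at KM) in 200 mM KPO4, preincubated 10 min with compound; NADPH regeneration started a 60 min RT reaction. Luciferin detected by luminescence, normalized to 57 uM ketoconazole as full inhibition.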

[2] = biological target: Cytochrome P450 3A4 (Homo sapiens) (UniProt P08684); assay: qHTS Assay for Activators of Cytochrome P450 3A4 (AID 885); note: nearly all actives have a fitted effect of over 65% in size
Outline: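 20nM CYP3A4 + 25uM Luciferin-PPXE (=KM), 200mM KPO4; cpd 10 min RT; NADPH regen, 60 min RT; stop w/ detection buffer, 20 min; luminescence. Normalized to 57 uM ketoconazole.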

SMILES	Potency [1]	activity change, positive = activation [2]	Potency [2]
C/C(CCC(=O)OC[C@@H]1O[C@H](C#Cc2ccccc2)C=C[C@@H]1Oc1ccc(C)cc1)=N/OC[C@@H](O)COCc1ccco1	3.16 µM (active)	-90.6% [at 11.4 µM]	
CC(C)CC1(C(=O)NCC2CC2)C=CCN1C(=O)c1ccccc1 (stereo not given)	15.8 µM (active)		inactive
N#Cc1ccc(C23CC4(C2)[C@H](CN(CC2CCCCC2)[C@@H]4c2ccccc2)C3c2ccccc2)cc1 (stereo not given in full)	15.8 µM (active)		inactive
CC(=O)OC[C@@H]1O[C@H](CCO/N=C(\C)CCC(=O)OC[C@@H]2O[C@H](C#Cc3ccccc3)C=C[C@@H]2Oc2ccc(C)cc2)C=C[C@@H]1OC(C)=O	3.16 µM (active)	-92.8% [at 11.4 µM]	
CCC1=C2CC[C@H]3C(=O)N(c4ccccc4)C(=O)[C@H]3[C@H]2[C@@]2(Cc3ccccc3)C(=NCCOC)OC(=O)N2C1=O	7.94 µM (active)		inactive
CCC1=C(OC(=O)N(CC)CC)N2C(=O)OC(=NCc3ccccc3)[C@]2(C)[C@H]2C1=CC[C@H]1C(=O)N(CC(=O)OC)C(=O)[C@H]12	5.01 µM (active)		inactive
CCC1=C2CC[C@H]3C(=O)N(CC(=O)OC)C(=O)[C@H]3[C@H]2[C@@]2(Cc3ccccc3)C(=NCCc3c[nH]c4ccccc34)OC(=O)N2C1=O	1.26 µM (active)		inactive
CCC1=C2CC[C@H]3C(=O)N(CC)C(=O)[C@H]3[C@H]2[C@@]2(Cc3ccccc3)C(=NCCOC)OC(=O)N2C1=O	10 µM (active)		inactive
FC(F)(F)c1ccc(C2[C@H]3CN(Cc4cccnc4)[C@H](c4ccccc4)C34CC2(c2cccnc2)C4)cc1 (stereo not given in full)	2 µM (active)		inactive
CCCCCCNC(=O)Nc1ccc(S(=O)(=O)Nc2ccc(CCNC[C@H](O)COc3ccc(O)cc3)cc2)cc1	7.94 µM (active)		inactive
S=C=Nc1cccc(NC(=S)NCCCCNC(=S)Nc2cccc(N=C=S)c2)c1	3.16 µM (active)		inactive
CCC1=C(OC(=O)N(CC)CC)N2C(=O)OC(=NCC3CC3)[C@]2(Cc2ccccc2)[C@H]2C1=CC[C@H]1C(=O)N(CC(=O)OC)C(=O)[C@H]12	2 µM (active)		inactive
COC(=O)C/C=C\[C@@H](C)[C@@H](/C=N\O[C@@H](C)c1cn([C@H]2COC[C@H]2O)nn1)NS(=O)(=O)c1ccc(C)cc1	3.98 µM (active)	-71.6% [at 11.4 µM]	
FC(F)(F)c1ccc(C2[C@H]3CN(Cc4cccnc4)[C@H](c4ccccc4)C34CC2(c2ccccc2)C4)cc1 (stereo not given in full)	3.16 µM (active)		inactive
COC(=O)c1cccc(C23CC4(C2)[C@H](CN(Cc2ccc(C(F)(F)F)cc2)[C@@H]4c2ccccc2)C3c2ccccc2)c1 (stereo not given in full)	12.6 µM (active)		inactive
COC(=O)[C@H]1C[C@@H]2CC[C@@H](O)C[C@@H]2N1Cc1c(F)cccc1Cl	12.6 µM (active)		inactive
CCC1=C2CC[C@H]3C(=O)N(CC)C(=O)[C@H]3[C@H]2[C@@]2(C)C(=O)N(CC(=O)OC)C(=O)N2C1=O	7.94 µM (active)		inactive
CCC1=C(OC(=O)N(CC)CC)N2C(=O)OC(=NCC3CC3)[C@]2(Cc2ccccc2)[C@H]2C1=CC[C@H]1C(=O)N(C)C(=O)[C@H]12	3.98 µM (active)		inactive
CCC1=C2CC[C@H]3C(=O)N(c4ccccc4)C(=O)[C@H]3[C@H]2[C@@]2(C)C(=NCC(=O)OC)OC(=O)N2C1=O	15.8 µM (active)		inactive
CCC1=C2CC[C@H]3C(=O)N(C)C(=O)[C@H]3[C@H]2[C@@]2(Cc3ccccc3)C(=NCC(=O)OC)OC(=O)N2C1=O	10 µM (active)		inactive
COC(=O)c1ccc(C(NC(=O)OCc2ccccc2)/C(=C/[C@@H](C)C(=O)NCc2nc3ccccc3n2C)c2cccnc2)cc1 (stereo not given in full)	2 µM (active)		inactive
C/C(CCN1CCCCc2nc(C)c(C)cc21)=N\OC[C@@H](O)COCc1ccco1	3.98 µM (active)	-64.3% [at 11.4 µM]	
CCC1=C2CC[C@H]3C(=O)N(CC)C(=O)[C@H]3[C@H]2[C@@]2(Cc3ccccc3)C(=NCC3CC3)OC(=O)N2C1=O	2.51 µM (active)		inactive
CO[C@H]1COC(=O)C/C=C\[C@H](C)[C@@H](NS(=O)(=O)c2ccc(C)cc2)COC(=O)CCC[C@@H]1C	3.98 µM (active)	-92.6% [at 11.4 µM]	
O=C1[C@H]2[C@H]3[C@H](O)[C@H](O)C/C(=N/OC[C@@H](O)COCc4ccco4)[C@@H]3CC[C@@H]2C(=O)N1Cc1ccccc1	3.16 µM (active)	-71.1% [at 11.4 µM]	

SMILES	Potency [1]	activity change, positive = activation [2]	Potency [2]
CO[C@H]1COC(=O)[C@H](C)NC(=O)C/C=C\[C@@H](C)[C@@H](NS(=O)(=O)c2ccc(C)cc2)COC(=O)[C@H](OCc2ccccc2)/C=C\[C@@H]1C	3.16 µM (active)	-79.4% [at 11.4 µM]	
CCC1=C2CC[C@H]3C(=O)N(CC)C(=O)[C@H]3[C@H]2[C@@]2(Cc3ccccc3)C(=NCc3ccccc3)OC(=O)N2C1=O	3.16 µM (active)		inactive
C/C(CCC(=O)OC[C@@H]1O[C@H](C#Cc2ccccc2)C=C[C@@H]1Oc1ccc(C)cc1)=N/OC[C@@H](O)[C@H]1O[C@H]2OC(C)(C)O[C@H]2[C@@H]1O	3.98 µM (active)	-117% [at 11.4 µM]	
COC(=O)c1ccc(C(NC(=O)OCc2ccccc2)/C(=C/[C@@H](C)C(=O)N[C@@H](CO)Cc2ccccc2)c2cccnc2)cc1 (stereo not given in full)	1 µM (active)		inactive
N#Cc1ccc(C23CC4(C2)[C@H](CN(Cc2cccnc2)[C@@H]4c2ccccc2)C3c2ccc(C(F)(F)F)cc2)cc1 (stereo not given in full)	6.31 µM (active)		inactive
CNC1=C(Cl)C(=O)c2ccncc2C1=O	1.58 µM (active)		inactive
CCC1=C(OC(=O)N(CC)CC)N2C(=O)OC(=NCC3CC3)[C@]2(C)[C@H]2C1=CC[C@H]1C(=O)N(C)C(=O)[C@H]12	10 µM (active)		inactive
CNC(=O)[C@@H](Cc1ccccc1)N(C)C(=O)[C@@H](Cc1ccc2ccccc2c1)N(C)C(=O)/C=C/CC(C)(C)N	7.94 µM (active)		inactive
CCC1=C(OC(=O)N(CC)CC)N2C(=O)OC(=NCC3CC3)[C@]2(Cc2ccccc2)[C@H]2C1=CC[C@H]1C(=O)N(c3ccccc3)C(=O)[C@H]12	2.51 µM (active)		inactive
CCCNC(=O)OC[C@@H]1O[C@H](CCO/N=C\C[C@H]2C=C[C@H](OC(C)=O)[C@@H](COC(C)=O)O2)C=C[C@@H]1Oc1ccc(OC)cc1	3.98 µM (active)	-95.4% [at 11.4 µM]	
O=C1[C@H]2[C@H]3[C@H](O)[C@H](O)C/C(=N/OC[C@@H](O)COCc4ccco4)[C@H]3CC[C@@H]2C(=O)N1Cc1ccc2c(c1)OCO2	3.16 µM (active)	-88.1% [at 11.4 µM]	
COC(=O)c1ccc(C(NC(=O)OCc2ccccc2)/C(=C/[C@@H](C)C(=O)NCc2ccccc2)c2cccnc2)cc1 (stereo not given in full)	3.98 µM (active)		inactive
CO[C@H]1COC(=O)C/C=C\[C@H](C)[C@@H](OC)COC(=O)[C@H](Cc2ccccc2)NC(=O)C/C=C\[C@@H]1C	3.16 µM (active)	-62.1% [at 11.4 µM]	
Cn1c(=O)c(C(=O)COC(=O)c2cc(C(F)(F)F)nc3c(C(F)(F)F)cccc23)c(N)n(CC2CC2)c1=O	3.98 µM (active)		inactive
CCC1=C2CC[C@H]3C(=O)N(c4ccccc4)C(=O)[C@H]3[C@H]2[C@@]2(Cc3ccccc3)C(=NCC3CC3)OC(=O)N2C1=O	5.01 µM (active)		inactive
C#CCCCO/N=C1/C[C@@H](O)[C@@H](O)[C@@H]2[C@@H]3C(=O)N([C@@H](C)c4ccccc4)C(=O)[C@H]3CC[C@H]12	3.98 µM (active)	-89.1% [at 11.4 µM]	
CCC1=C2CC[C@H]3C(=O)N(CC)C(=O)[C@H]3[C@H]2[C@@]2(Cc3ccccc3)C(=O)N(CC3CC3)C(=O)N2C1=O	2.51 µM (active)		inactive
CCC1=C2CC[C@H]3C(=O)N(C)C(=O)[C@H]3[C@H]2[C@@]2(Cc3ccccc3)C(=NCC3CC3)OC(=O)N2C1=O	5.01 µM (active)		inactive
COC(=O)c1cccc(C23CC4(C2)[C@H](CN(CC2CCCCC2)[C@@H]4c2ccccc2)C3c2ccccc2)c1 (stereo not given in full)	15.8 µM (active)		inactive
COC(=O)[C@@H]1C[C@H]2CC[C@H](O)C[C@H]2N1Cc1c(F)cccc1Cl	15.8 µM (active)		inactive
CCN1C(=O)[C@@H]2[C@H](C1=O)[C@@H]1C[C@H]3C(=O)N(CC)C(=O)[C@H]3[C@@H]3C1=C(C(=O)N1C(=O)O/C(=N\CC4CC4)[C@]31C)[C@@H]2C	15.8 µM (active)		inactive
CCCNC(=O)OC[C@@H]1O[C@H](CCO/N=C(\C)CCN2CCCCc3nc(C)c(C)cc32)C=C[C@@H]1Oc1ccc(OC)cc1	3.16 µM (active)	-95.5% [at 11.4 µM]	
COC(=O)[C@@H]1C[C@@]2(O)[C@H](O)[C@H](O)[C@H](O)C[C@H]2N1Cc1ccccc1OS(=O)(=O)c1ccc(C)cc1	7.94 µM (active)		inactive
CCC1=C(OC(=O)N(CC)CC)N2C(=O)OC(=NCc3ccccc3)[C@]2(C)[C@H]2C1=CC[C@H]1C(=O)N(CC)C(=O)[C@H]12	3.16 µM (active)		inactive
COC(=O)[C@@H]1C[C@@]2(O)[C@@H](O)[C@@H](O)[C@@H](O)C[C@H]2N1Cc1cc(OC)cc(OC)c1	3.16 µM (active)		inactive
